Assay outcomes as filed in PubChem BioAssay.
An excerpt weighted towards active compounds, which were near 2.3% of everything screened.
PLCg1 inh: blocks human PLC-gamma1 enzyme activity | P19174 | purified PLC-gamma1, fluorogenic substrate, fluorescence | inhibition, % at 12.2 µM | 0.84% of 370,000 active | AID 720700
LEDGF integ inh: blocks HIV-1 LEDGF/p75-dependent DNA integration; 0.64% of 370,000 active; inhibition, % at 3.7 µM; TR-FRET IN-LEDGF/p75 DNA integration, Eu/Cy5;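 active means inhibition above the screen-wide mean plus 3 SD, cut at about 13% in these data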;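 further: signal is the Cy5 over europium emission ratio at 671 and 618 nm; 0% = plate median of compound wells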
MBD2 DNA inh: MBD2-methylated oligo binding inhibition | inhibition, % at 4.4 µM | AID 686964 | TR-FRET, MBD2 binding to methylated oligonucleotide | Q9UBB5 | 0.31% of 370,000 active; in the data active means inhibition above about 13%
PLCb3 inh: blocks human PLC-beta3 enzyme activity | inhibition, % at 12.2 µM | 0.18% of 370,000 active | Q01970 | Purified PLC-beta3, fluorogenic substrate, fluorescence | AID 720704; in the data active means inhibition above about 11%;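 further: 0% = median of compound wells on plate and 100% = full blocker control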
UHRF1 binding: blocks human UHRF1 binding to methylated DNA; UHRF1 binding to methylated oligo, TR-FRET; Q96T88; inhibition, % at 4.4 µM; 0.75% of 370,000 active; in the data active means inhibition above about 21%;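 further: UHRF1 SRA domain binding a hemimethylated CpG hairpin DNA probe; 0% = median of test compound wells and 100% = reference inhibitor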
PLCg1 ctr: PLC-gamma1 inhibition, counter-screen for PLC-beta3 hits | shares compounds with PLCg1 inh | purified PLC-gamma1, fluorogenic substrate, fluorescence | inhibition, % at 12.3 µM | 3.1% of 3,300 active
PLCb3 confirm: confirmation of human PLC-beta3 inhibitors. purified PLC-beta3, fluorogenic substrate fluorescence. inhibition, % at 12.3 µM. shares compounds with PLCg1 inh. AID 743261. 1% of 3,300 active; in the data active means inhibition above about 11%
Active calls of the source: *; i = inactive; . = not tested or not shown. Unless noted, no stated cut-off is given here; in the data, active means inhibition above about 9.5%; inactive means the rest.

SMILES	PLCg1 inh	LEDGF integ inh	MBD2 DNA inh	PLCb3 inh	UHRF1 binding	PLCg1 ctr	PLCb3 confirm
COc1ccc(OC)c(NC(=O)CCNS(=O)(=O)c2ccc3c(c2)oc(=O)n3C)c1	6	-2	-3	12*	3	-3	-2
COc1ccccc1N(CC(=O)NC1CCCCC1)S(=O)(=O)c1cccs1	4	5	-2	-2	4	.	.
CCOc1cc(N2CCOCC2)c(OCC)cc1NC(=O)C(C)C	0	-7	2	-10	0	.	.
COc1ccccc1C(=O)C1CCCN(C(=O)c2cccnc2SC)C1 (centres undefined)	0	4	2	-3	1	.	.
CC(C)(C)OC(=O)N1CCN(C(=O)c2[nH]cnc2C(=O)Nc2cccc(Cl)c2)CC1	9.7*	-5	11	1	2	-5	-3
CN(C)S(=O)(=O)c1cccc(C(=O)N/N=C\c2ccnc3ccccc23)c1	1	5	-9	-1	0	.	.
COc1ccc([N+](=O)[O-])cc1NS(=O)(=O)c1cc(C(=O)O)ccc1OC	9.5*	6	-3	-3	1	-2	-1
COCCCNC(=O)C[C@H]1C[C@@]2(C(=O)OC)C(=C[C@H](C(C)C)O[C@@H]2C2CC2)N(CCC2=CCCCC2)C1=O	1	0	-6	5	0	.	.
CN1C(C(=O)Nc2cccc(O)c2)=CC(c2cccs2)=NS1(=O)=O	10*	5	-4	6	3	7	3
CC(C)Cc1ccc(S(=O)(=O)Nc2cccnc2)cc1	9.8*	5	2	0	3	-5	-8
COc1cccc(C(=O)NNC(=O)CCN2CCN(c3ccccc3)CC2)c1	6	1	3	13*	4	-2	4
Cc1cccc(N=Nc2c(N)n[nH]c2-c2ccc(Cl)cc2)c1	11*	-1	-7	10	-1	8	5
CC(=O)Nc1ccc(NC(=O)C2CCCN(C(=O)c3ccc(Cl)cc3)C2)cc1 (centres undefined)	12*	8	-1	6	3	-2	0
C#CCNC(=O)C1=C[C@H](C)C[C@H](OCc2ccc(CO)cc2)O1	0	4	1	3	4	.	.
CCCC(=O)OCC(=O)Nc1ccc(N=Nc2ccccc2)cc1	9.6*	0	-4	9	-5	3	2
CC(COc1cccc(Cl)c1)CN1CCC(C(O)(c2ccccc2)c2ccccc2)CC1 (centres undefined)	5	-2	1	3	-4	.	.
Cc1cccc(CN2CCSc3sccc3C2=O)c1	13*	5	5	-2	5	-5	-6
COc1cc(C2CC(=O)Oc3cc(O)ccc32)cc(OC)c1OC (centres undefined)	0	2	5	-4	2	.	.
CCn1c(=O)n2n(c1=O)[C@H]1C[N+](Cc3ccc4c(c3)OCO4)=C(N)NC1=C(C)C2	0	0	1	2	4	.	.
CN(C(=O)c1ccc(Cl)cc1)C1CCS(=O)(=O)C1 (centres undefined)	0	1	-2	-5	0	.	.
COC1CCN(C(=O)c2ccc(OC3CCN(Cc4ccccn4)CC3)cc2)CC1	10*	-4	-2	-12	4	-4	0
CC(Oc1ccc([N+](=O)[O-])cc1)C(=O)NCC1CCCO1 (centres undefined)	11*	1	0	3	7	-1	4
COc1ccc(S[C@@H](CCN2CC[C@H](C)CCC2=O)c2ccccc2)cc1	9.7*	-1	-2	7	3	-6	-3
CCC1C(=O)N(C)CCc2ccccc21 (centres undefined)	12*	6	-2	4	1	5	-2
Clc1ccc(Cn2ccc(-c3ccc4c(c3)OCO4)n2)cc1Cl	19*	2	3	12*	7	7	9
SMILES	PLCg1 inh	LEDGF integ inh	MBD2 DNA inh	PLCb3 inh	UHRF1 binding	PLCg1 ctr	PLCb3 confirm
CNC[C@@H](Cc1ccccc1)NC[C@@H](CC1CCCCC1)NCCCc1ccccc1	13*	6	-8	6	0	1	1
CN(C)C(=O)c1ccccc1Sc1cc(Cl)ccc1Cl	15*	-3	-1	-1	-1	-3	-1
CCCCCc1c(-c2cccc(Cl)c2)ncn1CCc1ccccc1OC	10*	2	3	6	0	-4	-2
COc1c(C)cc(C(=O)C2CCCN(C(=O)/C=C/c3ccccn3)C2)cc1C (centres undefined)	11*	4	-3	11*	2	-4	-5
N#Cc1ccc(Cn2ccc3ccc(-c4ccc5ccn(C(=O)C6CCCCC6)c5c4)cc32)cc1	-103	-2	0	-143	1	.	.
O=C(COc1ccccc1)N1CCN(c2ccc([N+](=O)[O-])c(N3CCCCC3)c2)CC1	12*	5	-11	3	-2	0	3
CCCN1CCC(NC(=S)Nc2ccc(OC)c(OC)c2)CC1	3	8	-5	-6	0	.	.
CN(C)S(=O)(=O)c1cccc(C(=O)N2CCN(Cc3ccccc3)CC2)c1	0	-1	-3	-5	-2	.	.
Nc1c(C(=O)Nc2ccccc2F)sc2nc(-c3ccco3)ccc12	i	7	-2	i	2	.	.
CCOC(=O)CC1C(=O)NCCN1C(=O)c1ccc(Cl)cc1Cl (centres undefined)	17*	8	2	2	3	-2	1
C=CCN1[C@H](C#N)[C@@H](c2ccc(C#Cc3cccnc3)cc2)[C@H]1CO	-20	4	9	-27	15	.	.
CC(=O)N=c1sc(C(C)(C)C)c(C)n1C	9.8*	-1	-2	1	1	-2	-4
COc1ccccc1CCc1nnc(CCC(=O)NCC(C)Oc2cccnc2)o1 (centres undefined)	-1	3	5	2	18	.	.
Cc1ccccc1CN1CCCCC(NC(=O)c2ccc(N(C)C)cc2)C1=O (centres undefined)	1	1	-2	1	-3	.	.
O=c1[nH]c(CN2CCc3ccccc3C2)nc2ccccc12	-26	4	-3	-24	-9	.	.
CC[C@H](CCCCCCCn1ccc2ccccc21)CCC(=O)N(c1ccccc1)c1ccccc1	-2	0	0	2	0	.	.
Clc1ccc(CSc2nnc(NC3=NCCCCC3)s2)cc1	5	-1	-3	11*	2	-3	2
CCCNS(=O)(=O)c1ccc(OCC(=O)Nc2ccc3c(c2)OCCO3)c(C)c1	2	1	-1	-6	-1	.	.
COC(=O)C(C)(C)c1cccnc1C#N	76*	5	4	2	8	77*	-1
CC(C)c1cc(C(C)C)c(S(=O)(=O)N2CCC(c3cn4ccccc4n3)CC2)c(C(C)C)c1	-5	3	-1	-7	-2	.	.
Cc1ccc(NC(=O)OC2CCC23CCCCC3)cc1 (centres undefined)	0	-1	4	0	2	.	.
